# Measured values taken from PubChem BioAssay AID651903 (Broad Institute, 2012).
# In all, about 22,000 compounds went through this assay and about 1,100 (5%) were called active. Rule as the data show it: active = activity score above about 55%; inconclusive = no clear call, values can overlap the other calls; inactive = below that. Many of the other results were omitted from the sample, so actives are more common in it than they were.
# Assay: T. cruzi growth inside host cells – cell-based, plate reader, single point, set 2, primary screen (AID 651903);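 also: parasites and compound incubated about four days before reading; 0% = median of neutral control wells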
# Conditions: intracellular Trypanosoma cruzi in host cells, at 5.01 µM, stronger effect = higher value
row,SMILES,activity score (inhibition)
1,C[C@@H]1CN([C@@H](C)CO)C(=O)c2cccc(N(C)C)c2O[C@@H]1CN(C)S(C)(=O)=O,-23.1% (inactive)
2,C[C@H]1CN([C@@H](C)CO)C(=O)c2cccc(NS(=O)(=O)c3ccccc3)c2O[C@@H]1CN(C)S(=O)(=O)c1cn(C)cn1,-19.1% (inactive)
3,C[C@H]1CN([C@@H](C)CO)C(=O)c2cccc(NC(=O)C3CCCCC3)c2O[C@H]1CN(C)Cc1ccc(C(F)(F)F)cc1,6.51% (inactive)
4,C[C@H](CO)N1C[C@H](C)[C@H](CN(C)C(=O)Nc2ccc3c(c2)OCO3)Oc2ccc(NC(=O)Nc3ccccc3)cc2CC1=O,-2.34% (inactive)
5,Cc1ccc(S(=O)(=O)Nc2ccc3c(c2)C(=O)N([C@@H](C)CO)C[C@@H](C)[C@H](CN(C)Cc2ccc(C(F)(F)F)cc2)O3)cc1,52.7% (inactive)
6,C[C@H]1CN([C@@H](C)CO)C(=O)Cc2cc(NC(=O)Cc3ccccc3)ccc2O[C@H]1CN(C)S(=O)(=O)c1ccc(Cl)cc1,30.9% (inactive)
7,C[C@@H]1CN([C@H](C)CO)C(=O)c2cccc(NC(=O)CCCCCC(=O)Nc3ccccc3N)c2O[C@H]1CN(C)CC1CCCCC1,62.4% (active)
8,CCCC(O)C#Cc1cnc2c(c1)C(=O)N([C@H](C)CO)C[C@H](C)[C@H](CN(C)Cc1ccc(F)cc1)O2 (some centres not stated),18.5% (inactive)
9,C[C@H]1CN([C@@H](C)CO)C(=O)c2cccc(NS(C)(=O)=O)c2O[C@@H]1CN(C)C(=O)Nc1ccc(F)cc1,-4.72% (inactive)
10,C[C@@H]1CN([C@@H](C)CO)C(=O)Cc2cc(NC(=O)Cc3ccccc3)ccc2O[C@@H]1CN(C)Cc1ccc2c(c1)OCO2,32.2% (inactive)
11,COc1ccc(CN(C)C[C@@H]2Oc3ccc(NC(=O)Nc4ccc(OC)cc4)cc3CC(=O)N([C@H](C)CO)C[C@H]2C)cc1,12% (inactive)
12,C[C@@H]1CN([C@@H](C)CO)C(=O)c2cccc(NC(=O)CCCCCC(=O)Nc3ccccc3N)c2O[C@@H]1CN(C)CC1CCCCC1,17.2% (inactive)
13,C[C@H]1CN([C@@H](C)CO)C(=O)Cc2cc(NC(=O)Nc3ccc(C(F)(F)F)cc3)ccc2O[C@@H]1CN(C)S(=O)(=O)c1ccc(Cl)cc1,-15.1% (inactive)
14,C[C@H](CO)N1C[C@H](C)[C@@H](CN(C)C)Oc2ccc(N(C)C)cc2C1=O,-14.7% (inactive)
15,COc1ccc(NC(=O)N(C)C[C@@H]2Oc3ccc(NC(=O)CCC(F)(F)F)cc3C(=O)N([C@@H](C)CO)C[C@H]2C)cc1,-13.2% (inactive)
16,C[C@H](CO)N1C[C@H](C)[C@@H](CN(C)S(=O)(=O)c2ccccc2)Oc2c(NC(=O)c3ccc(-c4nccs4)cc3)cccc2C1=O,20.1% (inactive)
17,C[C@H](CO)N1C[C@H](C)[C@@H](CN(C)Cc2ccc(C(F)(F)F)cc2)Oc2c(NC(=O)NC3CCCCC3)cccc2C1=O,78.1% (active)
18,CC(C)NC(=O)Nc1ccc2c(c1)C(=O)N([C@H](C)CO)C[C@H](C)[C@H](CN(C)Cc1ccc(C(=O)O)cc1)OCCCC[C@@H](C)O2,-25.6% (inactive)
19,COc1ccc(S(=O)(=O)N(C)C[C@H]2OCc3cnnn3CCCC(=O)N([C@H](C)CO)C[C@H]2C)cc1,0.901% (inactive)
20,C[C@@H]1CCCCO[C@@H](CN(C)C(=O)Nc2ccccc2)[C@@H](C)CN([C@H](C)CO)C(=O)c2cc(NC(=O)Nc3ccc(F)cc3)ccc2O1,7.86% (inactive)
21,C[C@H]1CN([C@@H](C)CO)C(=O)Cc2cc(NC(=O)Nc3cccc4ccccc34)ccc2O[C@@H]1CN(C)S(C)(=O)=O,-12.5% (inactive)
22,COc1ccc(S(=O)(=O)N(C)C[C@H]2Oc3ccc(NS(=O)(=O)c4ccc(F)cc4)cc3C(=O)N([C@H](C)CO)C[C@H]2C)cc1,6.09% (inactive)

row,SMILES,activity score (inhibition)
1,CC(C)NC(=O)N(C)C[C@@H]1OCCCC[C@@H](C)Oc2ccc(NC(=O)Nc3ccccc3)cc2C(=O)N([C@H](C)CO)C[C@@H]1C,-24.2% (inactive)
2,C[C@H](CO)N1C[C@H](C)[C@H](CN(C)CC2CCCCC2)Oc2ccc(NC(=O)CCCCCC(=O)Nc3ccccc3N)cc2C1=O,0.222% (inactive)
3,COc1ccc(-c2cnc3c(c2)C(=O)N([C@H](C)CO)C[C@H](C)[C@H](CN(C)S(=O)(=O)c2ccccc2)O3)cc1,26.3% (inactive)
4,C[C@@H]1CN([C@H](C)CO)C(=O)Cc2cc(NC(=O)c3ccncc3)ccc2O[C@H]1CN(C)Cc1ccc(-c2ccccc2)cc1,57.2% (active)
5,Cc1ccc(S(=O)(=O)N(C)C[C@@H]2Oc3ncc(-c4cc5ccccc5o4)cc3C(=O)N([C@H](C)CO)C[C@@H]2C)cc1,76.5% (active)
6,C[C@@H]1CN([C@H](C)CO)C(=O)c2cccc(NC(=O)Nc3ccc(C(F)(F)F)cc3)c2O[C@H]1CN(C)S(=O)(=O)c1ccc(Cl)cc1,36.7% (inactive)
7,C[C@@H]1CN([C@@H](C)CO)C(=O)c2cccc(NC(=O)CCCCCC(=O)Nc3ccccc3N)c2O[C@H]1CN(C)C(=O)Nc1cccc2ccccc12,0.294% (inactive)
8,Cc1cc(C(=O)Nc2cccc3c2O[C@@H](CN(C)S(=O)(=O)c2ccc(F)cc2)[C@@H](C)CN([C@H](C)CO)C3=O)n(C)n1,32.3% (inactive)
9,Cc1noc(C)c1NC(=O)N(C)C[C@H]1Oc2ccc(NC(=O)Nc3ccc(C(F)(F)F)cc3)cc2CC(=O)N([C@@H](C)CO)C[C@@H]1C,-4.63% (inactive)
10,C[C@@H]1CN([C@@H](C)CO)C(=O)c2cccc(NC(=O)c3ccc(-c4nccs4)cc3)c2O[C@H]1CN(C)Cc1ccc(Cl)c(Cl)c1,85.3% (active)
11,C[C@H]1CN([C@@H](C)CO)C(=O)Cc2cc(N(C)C)ccc2O[C@@H]1CN(C)Cc1ccc(-c2ccccc2)cc1,68.2% (active)
12,C[C@@H]1CN([C@@H](C)CO)C(=O)c2cc(NC(=O)c3ccncc3)ccc2O[C@@H]1CN(C)S(C)(=O)=O,-8.16% (inactive)
13,C[C@@H]1CN([C@H](C)CO)C(=O)c2cccc(NC(=O)c3ccc(-c4nccs4)cc3)c2O[C@@H]1CN(C)C(=O)Nc1ccc(C(F)(F)F)cc1,38.2% (inactive)
14,C[C@H](CO)N1C[C@H](C)[C@H](CN(C)C(=O)Nc2ccc(C(F)(F)F)cc2)Oc2c(NC(=O)c3ccncc3)cccc2C1=O,72.4% (active)
15,COc1ccc(S(=O)(=O)Nc2ccc3c(c2)CC(=O)N([C@H](C)CO)C[C@@H](C)[C@@H](CN(C)S(=O)(=O)c2ccc(F)cc2)O3)cc1,60.4% (active)
16,CC(C)NC(=O)Nc1ccc2c(c1)C(=O)N([C@H](C)CO)C[C@H](C)[C@H](CN(C)C(=O)Nc1ccc(C(F)(F)F)cc1)OCCCC[C@@H](C)O2,56.9% (active)
17,C[C@@H]1CN([C@@H](C)CO)C(=O)c2cccc(N(C)C)c2O[C@H]1CN(C)S(=O)(=O)c1cccs1,-13.3% (inactive)
18,COc1ccc(S(=O)(=O)N(C)C[C@H]2Oc3c(NS(=O)(=O)c4ccc(F)cc4)cccc3C(=O)N([C@H](C)CO)C[C@H]2C)cc1,71.9% (active)
19,C[C@H]1CN([C@@H](C)CO)C(=O)Cc2cc(NS(=O)(=O)c3cccs3)ccc2O[C@@H]1CN(C)Cc1ccc(Oc2ccccc2)cc1,42.4% (inactive)
20,C[C@@H]1CN([C@H](C)CO)C(=O)c2cc(NC(=O)Cc3cn(C)c4ccccc34)ccc2O[C@H]1CN(C)S(C)(=O)=O,-9.14% (inactive)
21,Cc1noc(C)c1NC(=O)Nc1ccc2c(c1)C(=O)N([C@H](C)CO)C[C@H](C)[C@H](CN(C)S(=O)(=O)c1cccs1)O2,2.68% (inactive)
22,O=C(N/N=C/c1ccc(O)cc1Br)c1ccccc1O,-10.3% (inactive)

row,SMILES,activity score (inhibition)
1,Cc1noc(C)c1NC(=O)N(C)C[C@@H]1Oc2ccc(NC(=O)Nc3ccc(C(F)(F)F)cc3)cc2C(=O)N([C@H](C)CO)C[C@@H]1C,0.983% (inactive)
2,COc1ccc(S(=O)(=O)Nc2ccc3c(c2)C(=O)N([C@H](C)CO)C[C@@H](C)[C@@H](CN(C)Cc2ccccc2)O3)cc1,-14.1% (inactive)
3,CC(C)NC(=O)Nc1ccc2c(c1)C(=O)N([C@H](C)CO)C[C@H](C)[C@@H](CN(C)Cc1ccc(C(F)(F)F)cc1)OCCCC[C@@H](C)O2,-27.7% (inactive)
4,C[C@H](CO)N1C[C@H](C)[C@H](CN(C)Cc2ccccc2)Oc2ncc(-c3ccccc3)cc2C1=O,-4.22% (inactive)
5,COc1ccc(NC(=O)Nc2cccc3c2O[C@H](CN(C)S(=O)(=O)c2cn(C)cn2)[C@H](C)CN([C@@H](C)CO)C3=O)cc1,-20.8% (inactive)
6,C[C@H](CO)N1C[C@H](C)[C@H](CN(C)S(=O)(=O)c2cccs2)Oc2ccc(NS(=O)(=O)c3ccc(Cl)cc3)cc2CC1=O,-17% (inactive)
7,Cc1ccc(S(=O)(=O)N(C)C[C@@H]2Oc3c(NC(=O)c4nc5ccccc5s4)cccc3C(=O)N([C@H](C)CO)C[C@@H]2C)cc1,81.1% (active)
8,C[C@H]1CN([C@@H](C)CO)C(=O)c2cccc(NC(=O)CCCCCC(=O)Nc3ccccc3N)c2O[C@@H]1CN(C)CC1CCCCC1,81.9% (active)
9,C[C@@H]1CN([C@@H](C)CO)C(=O)c2cccc(NC(=O)Nc3ccc(F)cc3)c2O[C@@H]1CN(C)C(=O)Nc1ccccc1,-2.37% (inactive)
10,C[C@H](CO)N1C[C@H](C)[C@H](CN(C)S(=O)(=O)c2ccc(F)cc2)Oc2ncc(-c3ccc(F)cc3)cc2C1=O,30.4% (inactive)
11,COc1ccc(CN(C)C[C@H]2Oc3c(NC(=O)Nc4ccccc4)cccc3C(=O)N([C@@H](C)CO)C[C@@H]2C)cc1,6.85% (inactive)
12,C[C@H]1CN([C@@H](C)CO)C(=O)c2cc(NC(=O)c3ccncc3)ccc2O[C@H]1CN(C)Cc1ccc(C(=O)Nc2ccccc2N)cc1,37.7% (inactive)
13,C[C@@H]1CN([C@H](C)CO)C(=O)c2cccc(NC(=O)c3nc4ccccc4s3)c2O[C@@H]1CN(C)Cc1ccc(Oc2ccccc2)cc1,24.2% (inactive)
14,C[C@@H]1CN([C@H](C)CO)C(=O)c2cccc(NC(=O)Nc3ccc(F)cc3)c2O[C@@H]1CN(C)Cc1ccc(C(F)(F)F)cc1,-18.6% (inactive)
15,C[C@H]1CN([C@@H](C)CO)C(=O)Cc2cc(NS(=O)(=O)c3ccc(Cl)cc3)ccc2O[C@@H]1CN(C)S(=O)(=O)c1ccccc1,9.06% (inactive)
16,C[C@@H]1CN([C@H](C)CO)C(=O)c2cc(NC(=O)CCCCCC(=O)Nc3ccccc3N)ccc2O[C@@H]1CN(C)S(=O)(=O)c1ccc(Cl)cc1,15.5% (inactive)
17,C[C@H]1CN([C@@H](C)CO)C(=O)Cc2cc(NC(=O)CCCN(C)C)ccc2O[C@@H]1CN(C)Cc1ccc(-c2ccccc2)cc1,-19.2% (inactive)
18,COc1ccc(CN(C)C[C@@H]2Oc3ccc(NC(=O)Nc4ccc5c(c4)OCO5)cc3CC(=O)N([C@H](C)CO)C[C@H]2C)cc1,26.4% (inactive)
19,C[C@@H]1CN([C@H](C)CO)C(=O)Cc2cc(NC(=O)Nc3ccc4c(c3)OCO4)ccc2O[C@@H]1CN(C)Cc1ccc(C(=O)Nc2ccccc2N)cc1,63.9% (active)
20,C[C@@H]1CN([C@H](C)CO)C(=O)c2cc(NC(=O)Nc3ccc4c(c3)OCO4)ccc2O[C@@H]1CN(C)Cc1ccc(C(F)(F)F)cc1,2.66% (inactive)
21,O=C(NO)c1ccc(C(=O)N/N=C/c2ccc([N+](=O)[O-])c(O)c2)cc1,1.55% (inactive)
